# Out of some 39,000 compounds screened, about 1,500 (3.8%) were called active. This is one part of a sample in which actives are shown more often than they occur.
# Tested on: HSkMC (human skeletal muscle cells)
# Assay: cytotoxicity call (relative viability < 0.9)
# Conditions: 10 µM
row,SMILES,cytotoxicity call
1,C[C@H](CO)N1C[C@H](C)[C@@H](CN(C)Cc2ccc(Cl)c(Cl)c2)Oc2c(NC(=O)c3ccc(-c4nccs4)cc3)cccc2C1=O,inactive
2,Cc1noc(C)c1NC(=O)Nc1ccc2c(c1)CC(=O)N([C@@H](C)CO)C[C@@H](C)[C@@H](CN(C)Cc1ccc(-c3ccccc3)cc1)O2,inactive
3,Nc1cc(=O)[nH]c(=O)n1-c1ccc(Cl)cc1,inactive
4,CN(C)CCOC(=O)COc1ccc(Cl)cc1.Cl,inactive
5,C[C@H](CO)N1C[C@H](C)[C@H](CN(C)Cc2ccc(-c3ccccc3)cc2)OCc2ccccc2-c2c(n(C)c3ccccc23)C1=O,active
6,COC(=O)c1ccc(Cn2cc(C(=O)NO)nn2)o1,inactive
7,COc1ccc(S(=O)(=O)Nc2ccc3c(c2)C(=O)N([C@H](C)CO)C[C@@H](C)[C@H](CN(C)Cc2ccc(Cl)c(Cl)c2)OCCCC[C@@H](C)O3)cc1,inactive
8,C[C@@H]1CN([C@H](C)CO)C(=O)c2cc(C#Cc3ccccn3)cnc2O[C@@H]1CN(C)C(=O)CCN1CCCCC1,inactive
9,COC(=O)C1=C(C)NC(C)=C(C(=O)OCCCN2CCC(c3ccccc3)(c3ccccc3)CC2)[C@@H]1c1cccc([N+](=O)[O-])c1,active
10,C[C@@H]1CN([C@@H](C)CO)C(=O)c2cc(NC(=O)CCN3CCOCC3)ccc2O[C@@H]1CN(C)C(=O)Nc1ccc2c(c1)OCO2,inactive
11,C[C@@H]1CN([C@H](C)CO)C(=O)c2cccc(NC(=O)Nc3ccc(C(F)(F)F)cc3)c2O[C@@H]1CN(C)Cc1ccc(-c2ccccc2)cc1,active
12,C[C@@H]1CN([C@H](C)CO)C(=O)Cc2cc(NC(=O)CCC(F)(F)F)ccc2O[C@H]1CN(C)Cc1ccc(Cl)c(Cl)c1,inactive
13,COc1ccc(S(=O)(=O)Nc2ccc3c(c2)C(=O)N([C@H](C)CO)C[C@@H](C)[C@@H](CN(C)Cc2ccc(C(F)(F)F)cc2)OCCCC[C@H](C)O3)cc1,inactive
14,CO[C@@H]1[C@H](O[P@@](=O)(S)OC[C@H]2O[C@@H](n3cnc4c(N)ncnc43)C[C@@H]2O)[C@@H](CO)O[C@H]1n1ccc(=O)[nH]c1=O,active
